Experimental data published in PubChem BioAssay (NCATS).
Unmarked numbers belong to inactive results. Results filed as inconclusive are left out. Calls of active or inactive are those of the source. Unless noted, the call rests on the fitted dose curve; in most records, active means well fitted curve in either direction with a large enough effect (not every such curve was filed as active); inconclusive means small, poorly fitted or top-dose-only effect, or another doubt; inactive means flat fitted curve, though single readings scatter.

How the values were obtained:
[1] = AP1 Signaling Pathway (AID 357); conditions: ME-180 AP-1-bla reporter, EGF-induced, beta-lactamase ratio, 5 h; at 17.2 µM (top of the series) unless noted;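 further: ME-180 reporter cells stimulated with EGF at its EC50 level; on the % scale 0 is the no-effect control and ±100 the full control effect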
In short: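 In this screen, ME-180 cells in Opti-MEM with 0.5% dialyzed FBS received EC50 EGF and compound titrations for 5 h. AP-1 reporter beta-lactamase was detected via CCF4 ratio, giving AC50 for positive and negative modulators.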

[2] = Stat Signaling Pathway (AID 446); conditions: ME-180 SIE beta-lactamase reporter, IL-6 stimulated, 5 h; at 17.2 µM (top of the series) unless noted;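 further: ME-180 cervical cancer cells given 40 pM IL-6 alongside compound; SIE-controlled beta-lactamase reporter measured as 460/530 nm FRET emission ratio; on the % scale 0 is the no-effect control and ±100 the full control effect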
In short: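 Reporter line: ME-180 cervical carcinoma, SIE-beta-lactamase. Treatment: compound with 40 pM IL-6, 5 hrs, 37 C, in low-serum OPTI-MEM with 10 mM HEPES pH 7.3. Detection: 460/530 nm fluorescence.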

[3] = biological target: Glucocorticoid receptor (Homo sapiens) (UniProt P04150); assay: GR-GFP Redistribution (AID 450;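 active means compounds whose dose series gives a full or clear partial fitted curve of increased nuclear translocation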; further: potency means the concentration at half of the fitted maximal effect)
Glucocorticoid receptor (Homo sapiens), sequence (P04150 whole entry, looked up): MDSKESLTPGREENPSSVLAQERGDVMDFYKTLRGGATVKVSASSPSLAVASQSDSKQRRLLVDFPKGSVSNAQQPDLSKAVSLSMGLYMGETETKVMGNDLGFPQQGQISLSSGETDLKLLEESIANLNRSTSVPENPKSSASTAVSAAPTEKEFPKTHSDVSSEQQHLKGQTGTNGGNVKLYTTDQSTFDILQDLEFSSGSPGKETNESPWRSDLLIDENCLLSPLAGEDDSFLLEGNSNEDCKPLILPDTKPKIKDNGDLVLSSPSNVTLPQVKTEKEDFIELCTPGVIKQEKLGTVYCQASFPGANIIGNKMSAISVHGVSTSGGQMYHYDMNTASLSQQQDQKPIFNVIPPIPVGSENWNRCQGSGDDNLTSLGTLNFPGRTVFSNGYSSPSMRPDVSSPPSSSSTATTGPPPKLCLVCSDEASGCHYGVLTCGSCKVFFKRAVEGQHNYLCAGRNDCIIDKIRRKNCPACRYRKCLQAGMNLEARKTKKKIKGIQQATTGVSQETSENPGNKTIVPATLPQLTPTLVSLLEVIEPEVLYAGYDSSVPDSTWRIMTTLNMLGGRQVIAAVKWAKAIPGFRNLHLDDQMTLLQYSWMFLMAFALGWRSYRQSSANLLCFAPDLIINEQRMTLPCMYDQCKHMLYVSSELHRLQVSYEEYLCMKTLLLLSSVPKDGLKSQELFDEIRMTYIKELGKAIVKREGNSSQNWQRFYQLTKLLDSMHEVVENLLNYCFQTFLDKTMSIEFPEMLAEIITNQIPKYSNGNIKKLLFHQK

[4] = qHTS Assay for Identification of Small Molecule Agonists for Hypoxia Response Element Signaling Pathway (AID 914; active means well fitted activation curve with a large enough effect in the signal ratio, with a control signal flat, not every such curve was filed as active; the % refers to the signal ratio; further: potency means the concentration at half of the fitted maximal effect; on activation: % of control where 0% means no effect); conditions: ME-180 (cervical carcinoma) HRE-bla reporter, beta-lactamase ratio, CoCl2, 17 h; activation: hits give high values
In short: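 HRE-bla ME-180 cells, overnight plating in Opti-MEM with 0.5% dialyzed FBS; cpd titration + EC50 CoCl2, 17 h, 37 degrees Celsius; CCF4 2.5 h RT; 460/530 nm ratio; AC50.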

SMILES | activity change, negative = inhibition [1] | activity, negative = inhibition [2] | Potency [3] | activation [4] | Potency [4]
CCc1nc(N2CCCC2)c(C#N)c2c1CCCC2 | -16.4% | -19.9% | > 20.6 µM | -12% | –
Cc1nnc2c(NC(C)C)nc3ccccc3n12 | 14.9% | -12.6% | > 20.6 µM | – | 10 µM (active)
CC(CN1CCN(C)CC1)OC(=O)c1ccc(Cl)cc1Cl (stereo not drawn) | 12% | -1.03% | – | -4.39% | –
Cc1c(/C(O)=C2\C(=O)C(=O)N(CCCN(C)C)C2c2ccccc2)cnn1-c1ccccc1 (stereo not drawn) | -3.19% | 0.518% | > 20.6 µM | 3.31% | –
CCOc1ccc(-c2nnc3sc(-c4ccccc4OC)nn23)cc1 | 18% | 5.75% | > 20.6 µM | -10.9% | –
CCC(C(=O)Nc1ncn[nH]1)(C(F)(F)F)C(F)(F)F | 3.02% | 13% | > 20.6 µM | -10.1% | –
COc1ccc(C2=CC(c3ccc(C)cc3)n3nnnc3N2)cc1 (stereo not drawn) | -20.8% | -14.7% | > 20.6 µM | – | 10 µM (active)
CCCCCNC(=O)c1c(N)n(/N=C/c2ccco2)c2nc3ccccc3nc12 | 20.3% | 28.5% | > 20.6 µM | – | 7.94 µM (active)
COc1ccc(-n2c(SCC(N)=O)nc3sc4c(c3c2=O)CCN(C)C4)cc1 | -7.72% | 2.19% | > 20.6 µM | -0.0215% | –
COc1ccc(N(CN2C(=O)C3C4C=CC(C4)C3C2=O)C(=O)c2ccco2)cc1 (stereo not drawn) | -8.5% | – | > 20.6 µM | – | –
CCCCCCc1cc2cc(-c3nnc(-c4ccccc4O)o3)c(=O)oc2cc1O | -3.45% | 73.1% [activator] (active) | – | – | 3.16 µM (active)
Cc1ccccc1C(=O)c1ccc2c(c1)n(C)c(=O)n2C | 4.88% | -15.6% | > 20.6 µM | -17.8% | –
Oc1ccccc1-c1nc(NCc2ccco2)c2ccccc2n1 | 19.5% | – | > 20.6 µM | – | –
CCN1CCN(c2nc3c(C)cccn3c(=O)c2/C=C(\C#N)S(=O)(=O)c2ccc(C)cc2)CC1 | 6.19% | – | > 20.6 µM | – | –
CCCc1cc(-c2nc(N)ncc2-c2ccc3c(c2)OCCCO3)c(O)cc1OC | -29.1% | – | > 20.6 µM | – | –
CSc1nc2sc3c(c2c2nnnn12)CCCC3 | 19.7% | – | > 20.6 µM | – | –
CC(C)(C)c1nnc2sc(SCC(=O)c3ccccc3)nn2c1=O | 2.49% | – | > 20.6 µM | – | –
Clc1ccccc1CSc1nnc(-c2ccco2)c(-c2ccco2)n1 | 10.8% | – | > 20.6 µM | – | –
COCc1cc(=O)[nH]c(Nc2nc3ccc(C)cc3o2)n1 | -0.718% | – | > 20.6 µM | – | –
c1ccc(CN2CCN(c3ncnc4c3[nH]c3ccccc34)CC2)cc1 | -15.1% | – | > 20.6 µM | – | –
C=CCNC(=O)C(C#N)c1nc2ccccc2nc1N1CCCCCC1 (stereo not drawn) | -18.4% | – | > 20.6 µM | – | –
Clc1ccc2nc(N3CCNCC3)nc(-c3ccccc3)c2c1 | 28.9% | – | > 20.6 µM | – | –
Clc1ccc(-c2nnc3sc(Cc4cccs4)nn23)cc1 | 2.06% | – | > 20.6 µM | – | –
CCOC(=O)c1ccc(N=Cc2nc(-c3ccccc3)oc2OC(C)=O)cc1 | -16.3% | – | > 20.6 µM | – | –
Cc1c([C@H]2[C@@H](CC#N)C2(C)C)c2ccccc2n1C | -11.6% | – | > 20.6 µM | – | –
COc1ccc(/C(O)=C2\C(=O)C(=O)N(c3cc(C)on3)C2c2ccccc2OC)cc1 (stereo not drawn) | -12.4% | – | > 20.6 µM | – | –
COC(=O)CSc1nc2sc3c(c2c(=O)n1C1CCCCC1)CCN(C)C3 | -11.2% | – | > 20.6 µM | – | –
CC1CCN(c2oc(-c3ccccc3Cl)nc2C#N)CC1 | -14% | – | > 20.6 µM | – | –
COc1cccc(-c2nc(NCC3CCCO3)c3ccccc3n2)c1O (stereo not drawn) | -22.6% | – | > 20.6 µM | – | –
